Hits are enriched below; roughly 4.8% of the tested compounds scored in any of these assays.
DAX1 inh-1: NR0B1 (DAX1) inhibition; HEK293 Gal4-DAX1 luciferase reporter, luminescence; P51843; inhibition, % at 6.75 µM; 0.99% of 340,000 active;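 active = inhibition above the mean over all tested compounds plus 3 SD, cut at about 4.2% in these data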;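 also: 0% = DAX1-transfected cells with DMSO and 100% = empty-vector control cells with DMSO; inhibition shows as a rise in luminescence from relieved DAX1 repression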
Target sequence (P51843 207-470 limits assumed): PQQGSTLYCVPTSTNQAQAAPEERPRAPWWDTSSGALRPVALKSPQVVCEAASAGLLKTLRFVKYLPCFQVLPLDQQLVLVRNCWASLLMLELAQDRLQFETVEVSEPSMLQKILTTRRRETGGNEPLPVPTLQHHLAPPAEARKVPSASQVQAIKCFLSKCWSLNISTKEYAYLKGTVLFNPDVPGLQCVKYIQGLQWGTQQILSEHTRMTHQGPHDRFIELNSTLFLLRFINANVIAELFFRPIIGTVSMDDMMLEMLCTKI
DAX1 inh-2: inhibitors of DAX1 repression of SF-1 activated StAR promoter; HEK293T StAR-luciferase reporter, SF-1/DAX-1 repression relief; 1.1% of 370,000 active; inhibition, % at 6.8 µM; AID 652010;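 active = inhibition above the mean over all tested compounds plus 3 SD, cut at about 3.6% in these data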;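 also: 0% = DAX-1 cells with DMSO and 100% = cells lacking DAX-1 with DMSO; higher inhibition means more luminescence from relief of DAX-1 repression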
ssDAF-12 act: activates DAF-12 receptor from parasite S. stercoralis. HEK293 ssDAF-12/GRIP1 lit1-tk-luc reporter, luminescence; % of 3 µM dafachronic acid response. activation, % at 6.8 µM. 1% of 370,000 active;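 active = activation above the mean over all tested compounds plus 3 SD, cut at about 0.9% in these data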;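 also: 0% = DMSO-only wells and 100% = 3 µM delta7-dafachronic acid wells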
SMARCA2 act: increases SMARCA2 function in MMTV reporter cells. MG213 cells, MMTV-luciferase reporter, dexamethasone, overnight. activation, % at 9.1 µM. 1% of 370,000 active. AID 652017; in the data active = activation above about 7.8%;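 also: 0% = vehicle wells and 100% = reference activator wells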
hgDAF12 agonist: activates the H. glycines DAF-12 receptor ligand-binding domain | HEK293 GAL4-hgDAF12 UAS-luciferase reporter, agonist luminescence; normalized to butyrate control | activation, % at 6.8 µM | AID 687014 | 1.8% of 370,000 active;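 active = activation above a cutoff set at the mean of all screened compounds plus 3 SD, cut at about 10% in these data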;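 also: 0% = DMSO wells and 100% = sodium butyrate wells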
hcDAF-12 act: activates DAF-12 receptor from parasite H. contortus; 1.4% of 370,000 active; activation, % at 6.8 µM; HEK293 hcDAF-12 lit1-tk-luc reporter, luminescence; 0% DMSO, 100% Δ7-dafachronic acid;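 active = activation above the mean of all tested compounds plus 3 SD, cut at about 5.5% in these data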;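 also: 100% = response to 3 µM Δ7-dafachronic acid high control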
SMARCA2 act conf: confirmation of SMARCA2 (BRM) function activators. activation, % at 9.1 µM. AID 652260. shares compounds with SMARCA2 act. 30% of 3,500 active. MG213 cells, MMTV-luciferase with dexamethasone, luminescence, overnight; MG213 cells expressing E1A, Rb sequestered; DMSO wells 0%, reference activator 100%;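 active = activation above its plate's cutoff, the mean activation of tested wells plus 3 SD, cut at about 7.9% in these data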
GAL4-VP16 Luc: GAL4-VP16 reporter activation counter-screen; 41% of 3,500 active; shares compounds with SMARCA2 act; HEK293 GAL4-VP16 pG5luc reporter, luciferase luminescence; scaled: DMSO wells 0%, SAHA wells 100%; activation, % at 9.1 µM;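 active = activation above the solvent-only control well mean plus 3 SD, averaged across control plates, cut at about 5.2% in these data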
Starred values were filed as active, the others as inactive; / = not tested or not shown.

SMILES	DAX1 inh-1	DAX1 inh-2	ssDAF-12 act	SMARCA2 act	hgDAF12 agonist	hcDAF-12 act	SMARCA2 act conf	GAL4-VP16 Luc
CCOc1ccc(NC(=O)C(c2ccccn2)N(C(=O)CCl)c2ccc(OC)cc2)cc1 (configuration not stated)	1	0	2.4*	9.7*	11*	10*	8	4
COc1cc2oc3ccccc3c(=O)c2cc1OC	1	/	/	/	/	/	/	/
Cc1cc(=O)[nH]c(N/N=C/c2c(C)nn(-c3ccccc3)c2Cl)n1	-2	-2	-2	-3	0	-3	/	/
O=C(CN1C(=O)CSc2ccccc21)NC1CCCC1	0	0	-1	8.3*	0	-2	0	0
COc1ccc(COc2ccsc2C(=O)Nc2ccc(Cl)c(Cl)c2)cc1	1	0	0	11*	2	0	-3	-1
COc1ccc(/C=C/C(=O)NC(=S)Nc2cc3oc4ccccc4c3cc2OC)cc1	-1	-1	-1	0	-1	0	/	/
NNc1nc2sc3c(c2c(=O)n1Cc1ccccc1)CCC3	1	1	-2	3	2	1	/	/
COC(=O)c1sc(NC(=O)COc2ccccc2OC)nc1C	0	0	-2	1	0	0	/	/
COc1ccc(CSc2nnc(SCc3ccccc3)s2)cc1	/	0	-1	8.7*	-3	-3	1	2
CCC(=O)Nc1cccc(NC(=O)c2cc3ccccc3o2)c1	3	3	-1	8.9*	11*	2	3	9.8*
COc1ccc(N2C(=O)CSC23C(=O)Nc2ccccc23)cc1 (configuration not stated)	0	0	0	8.6*	-1	1	-2	4
CCCc1cc(=O)[nH]c2nnc(SCC(=O)Nc3nnc(CC)s3)n12	0	2	-1	-2	1	-1	/	/
COc1cccc(-c2cc(C(=O)NN3CCOCC3)c3ccccc3n2)c1	-1	-1	-1	-2	-2	-2	/	/
COc1ccc(C(CNC(=O)c2oc3ccc(Br)cc3c2C)N2CCCCC2)cc1 (configuration not stated)	-1	1	-1	-2	3	-1	/	/
O=C(NC(=S)Nc1ccccc1Br)C1CC1	1	1	-1	2	3	0	/	/
O=C(Cn1cc([N+](=O)[O-])ccc1=O)Nc1ccc2c(c1)OCO2	1	2	-1	3	1	2	/	/
CC1CCN(CCc2nc3cc(NC(=O)NC4CCCCC4)ccc3n2C)CC1	0	-1	-2	8.5*	-4	-1	4	1
CN(C)c1ccc(/C=C/C(=O)c2ccccc2)cc1[N+](=O)[O-]	1	1	-1	9.3*	4	1	7	1
CCOC(=O)Nc1ccc2c(c1)C(=NNC(=S)NC)c1ccccc1-2	-1	-3	-2	9.8*	-1	-1	16*	8.4*
COc1ccc(C(=O)C=Cc2cccs2)c(O)c1	0	3	-1	8.2*	11*	2	5	5.7*
COc1cc(NC(=S)N(C)CCC#N)c(OC)cc1Cl	3	0	-1	-4	0	0	/	/
COc1ccc(NS(=O)(=O)c2ccc(NC(=S)NC(=O)c3cccc(F)c3)cc2)nn1	-1	0	-1	8.2*	0	0	0	0
COc1ccc(C(=O)OCC(=O)c2ccc3c(c2)NC(=O)CO3)cc1OC	0	0	0	8.6*	1	0	-2	1
CC(C)Sc1nc2ccccc2n2cnnc12	-1	0	-1	-2	-1	-1	/	/
COc1cc2c[n+](C)c3c4ccccc4ccc3c2cc1OC	-1	-1	-1	11*	3	-1	42*	1
SMILES	DAX1 inh-1	DAX1 inh-2	ssDAF-12 act	SMARCA2 act	hgDAF12 agonist	hcDAF-12 act	SMARCA2 act conf	GAL4-VP16 Luc
CCOC(=O)C1=C[C@@H](C(C)(C)C)N(S(=O)(=O)c2ccc(C)cc2)[C@H]1c1cccc2ccccc12	/	-2	-1	-3	-1	-2	/	/
Cc1ccc(NC(=O)CSc2nnc(Cn3c(=O)sc4ccccc43)n2C)cc1	1	-1	-1	2	0	-2	/	/
O=C(Nc1nc(-c2cccc(Br)c2)cs1)Oc1ccccc1	1	0	-1	8.4*	4	4	8.0*	4
COc1ccc2c(=O)cc(-c3ccccc3F)oc2c1	3	1	1	9.9*	7	1	8.4*	5.6*
O=C(Nc1ccccc1Cl)C1CCCN(c2ncnc3c2nc2n3CCCCC2)C1 (configuration not stated)	-1	-1	-2	-4	-4	-2	/	/
O=C(C1=C[C@H](c2ccc(C(F)(F)F)cc2)C[C@H](OCc2ccc(CO)cc2)O1)N1CCCCCCC1	1	/	/	/	/	/	/	/
O=C(C=Cc1ccc(OCc2ccccc2)cc1)c1c(F)cccc1F	/	0	-1	10*	1	1	9.9*	1
COc1ccc(NC(=O)C2(C)CCCN2C(=O)C(C)C)cc1OC (configuration not stated)	/	0	-1	7	4	1	/	/
COc1ccc(CCN(C)C(=O)CCc2nnc(-c3ccccc3)o2)cc1OC	2	1	0	11*	11*	4	13*	7.3*
Nn1c(SCc2ccc(Br)cc2)nnc1-c1ccccn1	0	1	-1	-2	2	-1	/	/
Cc1ccsc1C(=O)Nc1ccc(OCc2ccccc2)cc1	1	1	-1	8.6*	7	1	5	6.6*
COc1ccc(-c2cc(NC=O)c3ncc(-c4cccc(C(=O)NCCN(C)C)c4)n3c2)cc1	/	-1	-1	8.0*	2	-1	11*	0
O=C(COn1nnc2ccccc21)N1CCN(Cc2ccccc2)CC1	1	1	0	10*	2	2	4	5
Cc1cc(NC(=O)CN(C)CCOc2ccccc2)ccc1Br	-1	-1	-2	8.4*	3	1	0	2
C(=C\c1nc(N2CCCC2)c2ccccc2n1)/c1ccccc1	-1	-1	-2	9.0*	2	0	15*	2

Assay outcomes deposited in PubChem BioAssay by The Scripps Research Institute Molecular Screening Center.
